Screening data as filed in PubChem.
HT1080NT lethal: qHTS for induction of synthetic lethality in tumor cells producing 2HG: qHTS for the HT-1080-NT fibrosarcoma cell line | AID 686970, 2013 | Potency, µM (top dose mostly 46.1 µM), for inactives: at the highest dose activity, negative = less viability, most hits filed as cytotoxic | HT-1080-NT fibrosarcoma viability, CellTiter-Glo ATP luminescence, 48 h | 360,000 tested, 1.6% active;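 note: NT is the 2HG producing partner of a matched IDH1 knockdown line; potency is the fitted concentration of half-maximal effect; 0% = DMSO-treated cells and -100% = media-only wells without cells; nearly all actives have a fitted effect of over 55% in size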
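Read-out is CellTiter-Glo luminescence after 10 minutes at room temperature, following 48 hours' compound treatment of HT-1080-NT cells (750 cells/well, RPMI, 5% FBS, 37 degrees C).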
IL-1B inflam inh: qHTS for Inhibitors of Inflammasome Signaling: IL-1-beta AlphaLISA Primary Screen; THP-1 LPS/ATP IL-1B secretion, AlphaLISA, 16 h; stronger effect = lower value; activity change, % at 57.5 µM; 360,000 tested, 4.7% active; in the data active = activity change below about -50%; inconclusive = mostly about -30% to -49%
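Secreted IL-1B measured by AlphaLISA bead assay after 16 h compound exposure of THP-1 cells; compounds (final up to 57.5 uM) added 1 h before LPS (250 ng/mL) and ATP (1.25 mM) stimulation; lower signal means less secretion.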
12-LOX inh: Primary qHTS assay for inhibitors of human arachidonate 12S-lipoxygenase (ALOX12): Round 2; Polyunsaturated fatty acid lipoxygenase ALOX12 (Homo sapiens), P18054; 580,000 tested, 1.1% active; purified 12hLO, xylenol orange hydroperoxide absorbance; Potency, µM (highest dose often 108 µM), without a hit: at the highest dose activity change, negative = inhibition, hits mostly inhibitors; note: potency is the fitted concentration of half-maximal effect
Target sequence (P18054 whole entry, looked up): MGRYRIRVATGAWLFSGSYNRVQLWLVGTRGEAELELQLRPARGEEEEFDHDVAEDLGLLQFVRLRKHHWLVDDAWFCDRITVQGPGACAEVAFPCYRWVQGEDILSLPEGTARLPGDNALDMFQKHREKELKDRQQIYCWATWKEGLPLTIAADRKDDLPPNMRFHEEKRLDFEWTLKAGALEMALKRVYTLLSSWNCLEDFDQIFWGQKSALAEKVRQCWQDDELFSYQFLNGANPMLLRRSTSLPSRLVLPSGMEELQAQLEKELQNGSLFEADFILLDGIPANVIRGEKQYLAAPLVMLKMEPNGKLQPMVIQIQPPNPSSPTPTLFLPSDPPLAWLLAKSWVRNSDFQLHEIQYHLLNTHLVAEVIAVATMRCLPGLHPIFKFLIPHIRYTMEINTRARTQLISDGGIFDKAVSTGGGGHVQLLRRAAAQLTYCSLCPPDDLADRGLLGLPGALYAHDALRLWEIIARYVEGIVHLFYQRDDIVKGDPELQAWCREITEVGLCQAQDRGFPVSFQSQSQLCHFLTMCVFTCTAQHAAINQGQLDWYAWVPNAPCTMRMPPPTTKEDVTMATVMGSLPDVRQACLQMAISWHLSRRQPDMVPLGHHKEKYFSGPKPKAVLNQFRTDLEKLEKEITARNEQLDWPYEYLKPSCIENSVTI
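Hydroperoxide product was detected by ferrous iron/xylenol orange as the 573 to 405 nm absorbance ratio. Arachidonic acid at 40 uM (final) was turned over for 30 min at room temperature by 150 nM human 12hLO, pH 7.0 Hepes buffer, after 15 min compound preincubation.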
TDP1 cell noCPT: qHTS for Inhibitors of human tyrosyl-DNA phosphodiesterase 1 (TDP1): qHTS in cells in absence of CPT; DT40 Tdp1-/- hTDP1 cells, no CPT, ATP luminescence, 48 h; Potency, µM (top dose mostly 46.2 µM), without a hit: at the top dose activity change, negative = growth inhibition, usual class: inhibitors; 420,000 tested, 15% active; AID 686978, 2013; note: potency is the fitted concentration of half-maximal effect; nearly all actives have a fitted effect of over 55% in size
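Readout: luminescence from CellTiter-Glo after 30 min in the dark at RT. Cells: DT40 Tdp1-/- with stable hTDP1, 400/well. Exposure: compounds alone, ≥48 hr, 37 °C.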
DT40 TDP1 CPT: qHTS for Inhibitors of human tyrosyl-DNA phosphodiesterase 1 (TDP1): qHTS in cells in presence of CPT. Potency, µM (highest dose often 46.2 µM), for the others: top-dose activity change, negative = growth inhibition, usual class: inhibitors. chicken DT40 Tdp1-/-;hTDP1 cells + 20 nM CPT, ATP luminescence, 48 h. 420,000 tested, 12% active; note: potency is the fitted concentration of half-maximal effect; nearly all actives have a fitted effect of over 55% in size
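Chicken DT40 Tdp1-/- cells complemented with human TDP1, 400 cells/well, exposed to compounds plus 20 nM camptothecin for at least 48 h at 37 C; viability read as ATP content by CellTiter-Glo luminescence.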
HT1080 IDH1KD tx: qHTS for induction of synthetic lethality in tumor cells producing 2HG: qHTS for the HT-1080-IDH1KD cell line; HT-1080 IDH1 knockdown viability, ATP luminescence, 48 h; Potency, µM (highest dose often 46.1 µM), for inactives: at the highest dose activity, negative = toxicity, actives largely listed as cytotoxic; 360,000 tested, 2% active;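 note: potency is the fitted concentration of half-maximal effect; 0% = DMSO wells and -100% = cell-free medium wells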
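% activity derives from luminescence (CellTiter-Glo), normalised to DMSO and no-cell wells. HT-1080-IDH1KD cells, 750/well, had 48 h compound exposure at 37 °C.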
An asterisk follows results filed as active; i = inactive; ? = inconclusive; nt = no result given; ! = repeats disagree; [ ] = remark or other dose. Only a selection was taken, and hits are over-represented in it overall. Unless noted, calls come from the whole dose curve; as a rule, active = well fitted curve in the direction sought with a large enough effect; inconclusive = small, poorly fitted or top-dose-only effect, or another doubt; inactive = no such curve, though single readings can be large; an effect the other way counts as inactive or inconclusive. Unless noted, % is set by controls: 0 for no effect and ±100 for the full control effect.

SMILES	HT1080NT lethal	IL-1B inflam inh	12-LOX inh	TDP1 cell noCPT	DT40 TDP1 CPT	HT1080 IDH1KD tx
CNCCOc1ccccc1C(C)(C)C	-7%	3	?	?	-28%	2%
CCCc1ccc(C2C3=C(CC(C)(C)CC3=O)NC3=C2C(=O)c2ccccc23)cc1 (stereo not drawn)	?	?	25µM*!	16µM*	21µM*	?
CCCCn1c(SCc2cccnc2)nc2c1c(=O)n(C)c(=O)n2C	12%	12	1%	16µM*	13µM*	2%
COc1cccc(CNC(=O)Nc2cccs2)c1	-4%	-2	?	?	7.3µM*	-5%
CCCCNc1nc(-c2ccc(NC(=O)CC)cc2)cs1	nt	nt	-12%	nt	nt	nt
CCOc1ccccc1N1C(=O)CC(Sc2nc(C)c3cc(OC)ccc3n2)C1=O (stereo not drawn)	nt	nt	-16%	nt	nt	nt
CC(C)c1nn2c(=O)cc(COC(=O)COc3ccccc3Cl)nc2s1	nt	nt	-14%	nt	nt	nt
CCCn1c(=O)[nH]c(=O)c2c1nc(-c1ccc(O)cc1)n2CCOC	nt	nt	-75%	nt	nt	nt
O=C1C=CC(=C(c2ccc(O)cc2)c2ccc(O)cc2)C=C1	9.2µM*	-100*	?	2.3µM*	9.2µM*	12µM*
CCCSc1ncc(Cl)c(C(=O)Nc2ccccc2C)n1	nt	nt	18%	nt	nt	nt
CCOc1cc(C(=O)N2N=C(C)CC2(O)C(F)(F)F)ccc1OC(F)F (stereo not drawn)	nt	nt	25%	nt	nt	nt
CC(C)(C)c1ccc(C(=O)NC(=S)N2CCCCCC2)cc1	?	-6	409%	13µM*	18µM*	?
CC1(C)CC(=O)C(CS(=O)(=O)c2ccccc2)=C(Cl)C1	-1%	-19	0%	2.9µM*	5.2µM*	3%
CCN(CC)c1ccccc1/C=C/[n+]1ccc(CCCCI)c2ccccc21	nt	nt	nt	0.56µM*	0.63µM*	nt
O=C(Nc1cc(Br)ccc1O)c1cc(-c2ccco2)on1	-15%	-25	28µM*	?	-2%	-19%
COc1cccc(CCNC(=O)c2cc(COc3cccc(OC)c3)on2)c1	-3%	-1	9%	16µM*	?	-8%
Cc1ccc(-c2cc(C(=O)Nc3nccs3)c3ccccc3n2)cc1	nt	nt	-8%	nt	nt	nt
Cc1c(C=O)c2ccccc2n1CCOc1ccccc1F	-8%	13	0%	10µM*	23µM*	-29%
Cc1ccsc1C(=O)N/N=C/C=C/c1ccccc1[N+](=O)[O-]	-7%	-4	-14%	?	21µM*	-5%
O=C1NC[C@H](Cc2ccccc2)N(CCc2cccc(F)c2)C1=O	2%	5	-4%	-4%	-14%	9%
O=c1c2c(nc3c(-c4ccccc4)c[nH]n13)CCCC2	-6%	-10	?	23µM*	23µM*	-8%
CCC(c1cccs1)N1C(=O)[C@H]2CN(S(=O)(=O)c3ccc(C)cc3C)C[C@H]2C1=O (stereo partly drawn)	nt	nt	1%	nt	nt	nt
O=C(CN(C(=O)c1cc2c(s1)CCC2)C1CCCC1)NCc1cccs1	-7%	?	-20%	18µM*	8.2µM*	5%[9.24 µM]
COCCn1c(=O)c(-c2cn(C)c3ccccc23)nc2cncnc21	nt	nt	0%	-13%	2%	nt
Cc1ccc2c(c1)-c1cc(C)nn1C(c1ccsc1)N2 (stereo not drawn)	nt	nt	-22%	nt	nt	nt
SMILES	HT1080NT lethal	IL-1B inflam inh	12-LOX inh	TDP1 cell noCPT	DT40 TDP1 CPT	HT1080 IDH1KD tx
CCCCNc1nc(-c2ccc3c(c2)CC(=O)N3)cs1	nt	nt	32µM*	nt	nt	nt
COc1ccc(CNCC(O)COc2ccc(C(C)(C)c3ccccc3)cc2)cc1 (stereo not drawn)	21µM*	-100*	?	?	?	16µM*
O=C(CSc1oc(-c2ccc(F)cc2)nc1S(=O)(=O)c1ccccc1)c1ccc(Cl)cc1	nt	nt	?	9.2µM*	10µM*	nt
CN1CCC(N(C)S(=O)(=O)c2ccc(NC(=O)COc3cccc(C(F)(F)F)c3)cc2)CC1	-1%	-53*	-1%	?	?	-1%
O=C(Nc1cc(Oc2ccc(Cl)cc2)cc([N+](=O)[O-])c1)c1ccco1	?	-8	-24%	16µM*	?	?
COc1cccc(-c2sc3ccc(OC)cc3c2C#CCC(C)O)c1 (stereo not drawn)	-5%	-2	?	?	?	-7%
CC(C)(C)C1CCC(C(=O)NCCc2c[nH]c3ccccc23)CC1 (stereo not drawn)	nt	nt	-13%	nt	nt	nt
Cc1cccc(C(=O)N2CCc3cc(CNS(=O)(=O)c4ccc(Cl)s4)ccc32)c1	nt	nt	?	23µM*	23µM*	nt
CNS(=O)(=O)c1cccc(C(=O)OCC(=O)Nc2ccc(OC)cc2[N+](=O)[O-])c1	0%	7	-19%	6.5µM*	33µM*	5%
CC(=O)N1CCC2(CC1)CN(C(=O)Cc1cccc(O)c1)Cc1ccccc1O2	nt	nt	11%[6.33 µM]	nt	nt	nt
O=C(N/N=C/c1ccccc1O)C(=O)N1CCCCCC1	?	164	i	?	?	8.2µM*
Cc1ccc2[nH]c(=O)c(CN(Cc3cccs3)C(=S)NCc3ccco3)cc2c1	-1%	0	?	16µM*	?	-17%
CCCCCNc1nc2sc3c(c2c(=O)n1-c1cccc(Cl)c1)CCN(C)C3	15µM*	-57*	197%	12µM*	12µM*	?
CC(C)Nc1nc(-c2ccc(S(=O)(=O)N3CCCCCC3)cc2)cs1	nt	nt	-6%	nt	nt	nt
Cn1c(/C=C/c2ccccc2[N+](=O)[O-])nc2ccccc2c1=O	1%	-5	4%	?	?	4%
c1ccc(CNc2nc(CN3CCOCC3)nc3scc(-c4ccccc4)c23)cc1	0%	16	5%	-25%	3%	-3%
Cc1cc(CNC(=O)C(C)n2cc([N+](=O)[O-])cn2)c2ccccc2n1 (stereo not drawn)	-28%	13	-15%	21µM*	?	-11%
